{"source": "PubChem BioAssay (Tox21)", "note": "“And” between values parts separate entries of the source, which are not always exact repeats. Equal entries are not always repeated. Records with an inconclusive call do not appear. Entries that show only a call come without a potency. Values without a mark were called inactive. The source made the active and inactive calls. Calls come from the whole dose curve; as a rule, active = well fitted cell-killing curve with a large enough effect in the repeat runs; inconclusive = weak or mixed curves, or effect the other way; inactive = no such curve, though single readings can be large or run the other way. Potency is the fitted concentration of half-maximal effect."}
{"assay": "qHTS assay to identify small molecule antagonists of the thyroid receptor (TR) signaling pathway - cell viability counter screen (AID 743064); note: nearly all actives have a fitted effect of over 50% in size", "details": "GH3.TRE-Luc viability, CellTiter-Fluor, 24 h; series mostly up to 70.3 µM; activity change, negative = cytotoxic: at the top concentration", "excerpt": "National Center for Advancing Translational Sciences [NCATS]\nNIH Chemical Genomics Center [NCGC]\nU.S. Environmental Protection Agency [EPA]\nNational Institutes of Environmental Health Sciences [NIEHS]\nNational Toxicology Program [NTP]\nU.S. Food and Drug Administration [FDA]\nThyroid receptor (TR), a nuclear hormone receptor, plays an important role in development, proliferation, differentiation, metabolism, brain function, and cardiovascular system. […] To profile the Tox21 10K compound library in TR signaling, a cell-based GH3-TRE-Luc assay (GH3.TRE-Luc cell line, developed by the laboratory of Dr. Albertinka J. Murk, Wageningen University) was used to measure the inhibition of TR. GH3 (rat pituitary tumor) cells stably expressing a TR activity sensor consisting of two TR response elements and a luciferase reporter gene. The cytotoxicity of the Tox21 compound library against the GH3.TRE-Luc cell line was tested in parallel by measuring the cell viability using CellTiter-Fluor assay (Promega, Madison, WI) in the same wells.\nTox21 Assay Protocol Summary:\nGH3.TRE-Luc cells were dispensed at 1500 cells/4 uL/well into 1536-well white solid bottom plates using a Multidrop Combi dispenser (Thermo Fisher Scientific Inc., Waltham, MA). After the assay plates were incubated at 37 C for 4 hours, 23 nL of library compound or DMSO controls was transferred to the assay plates by a pintool station (Kalypsys, San Diego, CA), followed by addition of 1 ul of T3 (1 nM, final concentration in the wells) to stimulate TR transactivation. The assay plates were incubated at 37 C for 23.5 h, and then 1 uL of CellTiter-Fluor reagent (Promega, Madision, WI) of measuring cytotoxicity was added to each well using a Bioraptr Flying Reagent Dispenser (FRD) workstation (Beckman Coulter, Indianapolis, IN, USA). The plates were incubated at 37C and 5% CO2 for additional 30 min, and fluorescence intensity was measured by a ViewLux plate reader (PerkinElmer, Shelton, CT)."}
{"smiles": "CC(C)=CCC/C(C)=C/C=O", "Potency": "inactive"}
{"smiles": "Brc1ccc(Oc2ccc(Br)cc2)cc1", "Potency": "inactive"}
{"smiles": "CCCCC(CC)COC(=O)c1ccc(C(=O)OCC(CC)CCCC)cc1", "note": "(stereo not given)", "activity change, negative = cytotoxic": "16.9%"}
{"smiles": "CCCCCCCCCCCCCC(=O)O", "activity change, negative = cytotoxic": "-11.8%"}
{"smiles": "C=C(C)CC(C)(C)C", "Potency": "inactive"}
{"smiles": "O=C(NCC1CCCCN1)c1cc(OCC(F)(F)F)ccc1OCC(F)(F)F", "note": "(stereo not given)", "Potency": "29.8 µM (active)"}
{"smiles": "CCN(CC)CCNC(=O)c1ccc(N)cc1", "Potency": "inactive"}
{"smiles": "CC[N+](CC)(CC(=O)Nc1c(C)cccc1C)Cc1ccccc1", "Potency": "inactive"}
{"smiles": "O=Cc1ccc(CO)o1", "activity change, negative = cytotoxic": "10.5%"}
{"smiles": "COc1ccc2cc3[n+](cc2c1OC)CCc1cc2c(cc1-3)OCO2", "activity change, negative = cytotoxic": "0.476%"}
{"smiles": "Cc1ccc(Cl)cc1", "Potency": "inactive"}
{"smiles": "CC(=O)OC(C)(C)C1CC=C(C)CC1", "note": "(stereo not given)", "Potency": "inactive"}
{"smiles": "Cc1ccncc1", "activity change, negative = cytotoxic": "0.445%"}
{"smiles": "Cc1ccc([N+](=O)[O-])cc1N", "Potency": "inactive"}
{"smiles": "CCn1cc(C(=O)O)c(=O)c2cc3c(cc21)OCO3", "Potency": "inactive"}
{"smiles": "CCCOCC(C)O", "note": "(stereo not given)", "Potency": "inactive"}
{"smiles": "C=C(CC(=O)O)C(=O)O", "Potency": "inactive"}
{"smiles": "CC(=O)OC[C@H]1O[C@@](COC(C)=O)(O[C@H]2O[C@H](COC(C)=O)[C@@H](OC(C)=O)[C@H](OC(C)=O)[C@H]2OC(C)=O)[C@@H](OC(C)=O)[C@@H]1OC(C)=O", "Potency": "inactive"}
{"smiles": "Cc1ccc(C(C)C)cc1", "Potency": "inactive"}
{"smiles": "CC(O)CNCC(C)O", "note": "(stereo not given)", "activity change, negative = cytotoxic": "17.1%"}
{"smiles": "Cc1ccccc1C=O", "Potency": "inactive"}
{"smiles": "O=C1C(N(CO)C(=O)NCO)N(CO)C(=O)N1CO", "note": "(stereo not given)", "activity change, negative = cytotoxic": "-2.69%"}
{"smiles": "COc1ccc([C@@H]2CC(=O)c3c(O)cc(O[C@@H]4O[C@H](CO[C@@H]5O[C@@H](C)[C@H](O)[C@@H](O)[C@H]5O)[C@@H](O)[C@H](O)[C@H]4O)cc3O2)cc1OC", "Potency": "inactive"}
{"smiles": "CCCCCC(C)=O", "Potency": "inactive"}
{"smiles": "COC(=O)/C=C\\C(=O)OC", "activity change, negative = cytotoxic": "-1.74%"}
{"smiles": "CC(C)c1ccc(C(C)C)cc1", "Potency": "inactive"}
{"smiles": "OCCOCCOCCOCCOCCO", "Potency": "inactive"}
{"smiles": "Nc1cccc(C(F)(F)F)c1", "Potency": "inactive"}
{"smiles": "C[n+]1ccn(CCO)c1", "activity change, negative = cytotoxic": "7.75% [at 95 µM]"}
{"smiles": "CC/C=C(\\C(=O)N[C@@H]1C(=O)N2C(C(=O)OCOC(=O)C(C)(C)C)=C(COC(N)=O)CS[C@H]12)c1csc(N)n1", "Potency": "inactive"}
{"smiles": "CC(=O)C(C)C", "Potency": "inactive"}
{"smiles": "C=CC(=O)NCOCCCC", "Potency": "inactive"}
{"smiles": "CC(CN1c2ccccc2Sc2ccccc21)N(C)C", "note": "(stereo not given)", "Potency": "23.7 µM (active) and 5.5 µM (active) and 30.6 µM (active)"}
{"smiles": "OC1CCCCC1", "Potency": "inactive"}
{"smiles": "OCc1ccc(Cl)cc1Cl", "activity change, negative = cytotoxic": "15.7%"}
{"smiles": "Cc1cc(CC(=O)O)n(C)c1C(=O)c1ccc(Cl)cc1", "Potency": "inactive"}
{"smiles": "CCCOC(=O)NCCCN(C)C", "Potency": "inactive"}
{"smiles": "CCCCCCCCC(=O)O", "Potency": "inactive"}
{"smiles": "CC(C)(C)NC[C@H](O)COc1nsnc1N1CCOCC1", "Potency": "inactive"}
{"smiles": "CC(=O)OCCC(C)C", "Potency": "inactive"}
